Test results from PubChem BioAssay (Tox21).
Results filed as inconclusive are left out. Activity calls are given as the source filed them. Unless noted, the call rests on the fitted dose curve; in most records, active means well fitted curve in the direction sought with a large enough effect in the repeat runs; inconclusive means weak or mixed curves; inactive means no such curve, though single readings can be large; an effect the other way counts as inactive or inconclusive.

Assays:
[1] = molecular target: Retinoic acid receptor RXR-alpha (Homo sapiens) (UniProt P19793); assay: qHTS assay to identify small molecule agonists of the RXR signaling pathway (AID 1159527; calls by dose curve; further: nearly all actives have a fitted effect of over 35% in size)
Procedure, shortened: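 Compounds in DMSO were added to RXR-alpha-UAS-bla HEK 293T cells kept in 2% charcoal-stripped serum, and incubated 16 hr at 37 C with 5% CO2. Reporter signal came from a 2 hr B/G FRET substrate step.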

[2] = qHTS assay to identify small molecule agonists of the RXR signaling pathway - cell viability counter screen (AID 1159529);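 further: HEK 293T cells carrying an RXR-alpha UAS beta-lactamase reporter; series mostly up to about 77 µM; nearly all actives have a fitted effect of over 50% in size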
Procedure, shortened: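 Counter screen: CellTiter-Glo luminescence. Cells: RXR-alpha-UAS-bla HEK 293T. Medium: 2% charcoal-stripped FBS. Treatment: 16 h, 37 C. Reagent incubation: 30 min, RT.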

[3] = qHTS assay to identify small molecule antagonists of the retinoid acid receptor (RAR) signaling pathway - cell viability counter screen (AID 1159551); further: nearly all actives have a fitted effect of over 35% in size
Procedure, shortened: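 C3RL4 RARE-luciferase cells, 1,000/well, incubated overnight, then dosed with compound plus 1 uM retinol (final). After 6 hr at 37 C, viability read by CellTiter-Glo ATP luminescence following 30 min at room temperature.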

[4] = qHTS assay to identify small molecule antagonists of the retinoic acid receptor (RAR) signaling pathway (AID 1159552; further: nearly all actives have a fitted effect of over 50% in size)
Procedure, shortened: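 Antagonism of retinol-induced RARE reporter activity was measured in C3RL4 cells. Exposure to compounds and 1 uM final retinol lasted 6 hr at 37 C, with luminescence as endpoint.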

[5] = qHTS assay to identify small molecule agonists of the retinoic acid receptor (RAR) signaling pathway (AID 1159553)
Procedure, shortened: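 C3RL4 RARE-luciferase cells were seeded at 1,000/well and grown overnight at 37 C, then exposed to compounds for 6 hr at 37 C, 5% CO2. Luciferase reagent was added and luminescence was read after 30 min at room temperature.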

[6] = qHTS assay to identify small molecule antagonists of the estrogen related receptor (ERR) signaling pathway from Tox21 library - cell viability counter screen (AID 1224834); further: nearly all actives have a fitted effect of over 30% in size
Procedure, shortened: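 ERR reporter cells, 2,000 per well, rested 6 h, then exposed to compound in DMSO for 17.5 hours at 37 C. Viability read as fluorescence after 30 min with CellTiter-Fluor.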

[7] = molecular target: Luciferin 4-monooxygenase (Photinus pyralis) (UniProt P08659); assay: qHTS assay to identify small molecule inhibitors of firefly luciferase (AID 1224835); further: series mostly up to about 120 µM; nearly all actives have a fitted effect of over 25% in size
Procedure, shortened: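 Biochemical qHTS: compounds run as interplate titrations against purified firefly enzyme, with D-luciferin and ATP each at its KM concentration. Light output recorded by CCD imaging.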

[8] = qHTS assay to identify small molecule agonists of the constitutive androstane receptor (CAR) signaling pathway - cell viability counter screen (AID 1224836); further: series mostly up to about 92 µM; nearly all actives have a fitted effect of over 45% in size
Procedure, shortened: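 Double-stable HepG2 hepatoma cells (hCAR plus CYP2B6-2.2kb) are treated for 23 h at 37 C with test compounds in 15-point concentration series. PK11195 at 0.75 uM final is co-added. Cell viability is quantified by CellTiter-Fluor.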

[9] = qHTS assay to identify small molecule antagonists of the constitutive androstane receptor (CAR) signaling pathway - cell viability counter screen (AID 1224837); further: series mostly up to about 92 µM; nearly all actives have a fitted effect of over 45% in size
Procedure, shortened: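 HepG2 cells stably carrying hCAR and CYP2B6-2.2kb reporter, stimulated with 50 nM CITCO and compounds at 15 concentrations for 23 h at 37 C. Viability measured by CellTiter-Fluor fluorescence.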

[10] = molecular target: Nuclear receptor subfamily 1 group I member 3 (Homo sapiens) (UniProt Q14994); assay: qHTS assay to identify small molecule antagonists of the constitutive androstane receptor (CAR) signaling pathway (AID 1224838); further: nearly all actives have a fitted effect of over 40% in size
Procedure, shortened: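 HepG2 cells stably carrying hCAR and a CYP2B6-2.2kb luciferase reporter, seeded 4 hrs before compound (15 concentrations). Stimulated with 50 nM CITCO for 24 hr at 37 C. ONE-Glo luminescence read after 30 min at room temperature.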

[11] = molecular target: Nuclear receptor subfamily 1 group I member 3 (Homo sapiens) (UniProt Q14994); assay: qHTS assay to identify small molecule agonists of the constitutive androstane receptor (CAR) signaling pathway (AID 1224839); further: series mostly up to about 92 µM; nearly all actives have a fitted effect of over 15% in size
Procedure, shortened: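 Readout: firefly luciferase luminescence via ONE-Glo. System: HepG2 double-stable for hCAR and CYP2B6-2.2kb. Conditions: 15-point compound titration, PK11195 at 0.75 uM final, 24 h incubation.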

[12] = qHTS assay to identify small molecule antagonists of the estrogen related receptor signaling pathway with the pleiotropic PPARgamma coactivator (PGC) from Tox21 10K library - cell viability counter screen (AID 1224840; active means well fitted cell-killing curve with a large enough effect in the repeat runs, not every such curve was filed as active; further: nearly all actives have a fitted effect of over 40% in size)
Procedure, shortened: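 PGC/ERR cells (2,000/well) plated 6 h, then compound-treated for 17.5 h at 37 C. Viability measured by CellTiter-Fluor fluorescence after 30 min at 37 C, multiplexed with the pathway assay.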

[13] = qHTS assay to identify small molecule antagonists of the estrogen related receptor signaling pathway with the pleiotropic PPARgamma coactivator (PGC) from Tox21 10K library (AID 1224841; call rule not given here; further: series mostly up to about 92 µM; actives are mostly falling curves and most rising ones were filed inactive; nearly all actives have a fitted effect of over 50% in size)
Procedure, shortened: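 PGC/ERR cell line, 2,000 cells/well, pre-incubated 6 hours at 37 C, then exposed to compounds for 18 hours at 37 C; luciferase read with One-Glo luminescence after 30 min at room temperature.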

[14] = qHTS assay to identify small molecule agonists of the estrogen related receptor signaling pathway with the pleiotropic PPARgamma coactivator (PGC) from Tox21 10K library (AID 1224842); further: nearly all actives have a fitted effect of over 15% in size
Procedure, shortened: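 PGC/ERR reporter cell line, 2,000 cells per well, incubated 6 h at 37 C before 23 nL compound in DMSO was added. After 18 h at 37 C, One-Glo luminescence read following 30 min at room temperature.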
On the % scale 0 is the no-effect control and ±100 the full control effect.

Chain of Retinoic acid receptor RXR-alpha (Homo sapiens) (P19793 whole entry, looked up): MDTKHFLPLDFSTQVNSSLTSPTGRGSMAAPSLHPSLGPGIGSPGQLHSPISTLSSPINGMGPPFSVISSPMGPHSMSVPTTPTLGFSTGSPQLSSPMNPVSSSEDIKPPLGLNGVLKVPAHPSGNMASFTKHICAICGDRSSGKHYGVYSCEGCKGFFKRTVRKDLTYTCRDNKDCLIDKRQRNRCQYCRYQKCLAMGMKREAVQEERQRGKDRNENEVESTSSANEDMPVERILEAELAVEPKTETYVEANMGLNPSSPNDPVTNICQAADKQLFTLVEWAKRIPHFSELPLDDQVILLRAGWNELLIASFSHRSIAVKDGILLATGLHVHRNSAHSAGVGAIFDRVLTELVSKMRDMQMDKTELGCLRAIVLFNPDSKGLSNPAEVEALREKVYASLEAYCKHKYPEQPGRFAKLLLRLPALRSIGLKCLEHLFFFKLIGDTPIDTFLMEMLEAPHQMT
Chain of Luciferin 4-monooxygenase (Photinus pyralis) (P08659 whole entry, looked up): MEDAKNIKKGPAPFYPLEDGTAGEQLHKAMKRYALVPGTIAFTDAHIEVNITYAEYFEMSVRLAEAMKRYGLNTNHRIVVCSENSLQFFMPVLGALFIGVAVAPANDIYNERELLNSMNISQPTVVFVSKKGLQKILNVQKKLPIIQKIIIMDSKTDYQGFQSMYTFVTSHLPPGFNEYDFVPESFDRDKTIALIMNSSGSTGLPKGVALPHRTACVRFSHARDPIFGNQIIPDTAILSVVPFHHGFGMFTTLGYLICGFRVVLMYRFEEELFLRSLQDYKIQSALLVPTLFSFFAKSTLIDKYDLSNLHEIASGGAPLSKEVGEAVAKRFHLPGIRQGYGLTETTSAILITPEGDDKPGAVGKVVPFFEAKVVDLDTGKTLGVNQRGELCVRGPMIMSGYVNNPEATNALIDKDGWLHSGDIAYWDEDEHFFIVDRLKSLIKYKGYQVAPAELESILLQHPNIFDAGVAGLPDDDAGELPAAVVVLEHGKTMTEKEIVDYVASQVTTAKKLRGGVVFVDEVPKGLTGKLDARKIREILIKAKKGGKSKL
Chain of Nuclear receptor subfamily 1 group I member 3 (Homo sapiens) (Q14994 whole entry, looked up): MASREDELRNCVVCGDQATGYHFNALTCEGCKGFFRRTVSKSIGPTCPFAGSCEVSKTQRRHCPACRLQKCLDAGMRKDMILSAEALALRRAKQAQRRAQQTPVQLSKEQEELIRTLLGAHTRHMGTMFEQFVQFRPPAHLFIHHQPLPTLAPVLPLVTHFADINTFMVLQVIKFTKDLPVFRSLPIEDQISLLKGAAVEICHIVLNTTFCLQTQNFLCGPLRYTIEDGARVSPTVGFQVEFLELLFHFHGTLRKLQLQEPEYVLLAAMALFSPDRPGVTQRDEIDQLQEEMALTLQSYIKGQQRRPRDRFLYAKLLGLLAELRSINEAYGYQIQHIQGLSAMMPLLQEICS

FC(F)OC(Cl)C(F)(F)F (stereo not drawn)
inactive: Potency [1] | Potency [2] | outcome [3] | Potency [4] | Potency [5] | Potency [6] | Potency [7] | Potency [8] | Potency [9] | Potency [10] | Potency [11] | Potency [12] | Potency [13] | outcome [14]

CCCCC/C=C\CCC=O
inactive: Potency [1] | Potency [2] | outcome [3] | Potency [4] | Potency [5] | Potency [6] | Potency [8] | Potency [9] | Potency [10] | Potency [11] | Potency [12]

O=S(O)CO
inactive: Potency [1] | Potency [2] | outcome [3] | Potency [4] | Potency [5] | Potency [6] | Potency [7] | Potency [8] | Potency [9] | Potency [10] | Potency [11] | Potency [12] | Potency [13] | outcome [14]

NC(=O)c1ccc(N)cc1
inactive: Potency [1] | Potency [2] | outcome [3] | Potency [4] | Potency [5] | Potency [6] | Potency [7] | Potency [8] | Potency [9] | Potency [10] | Potency [11] | Potency [12] | Potency [13] | outcome [14]

COc1ccc2c(c1)c(CC(=O)OCC(=O)O)c(C)n2C(=O)c1ccc(Cl)cc1
inactive: Potency [1] | Potency [2] | outcome [3] | Potency [4] | Potency [5] | Potency [6] | Potency [8] | Potency [9] | Potency [10] | Potency [11] | Potency [12] | Potency [13]

N[C@@H](C(=O)N[C@@H]1C(=O)N2C(C(=O)O)=C(Cl)CS[C@H]12)c1ccccc1
inactive: activation [1] 3.92% [at 6.98 µM] | activity change, negative = cytotoxicity [2] 16.6% [at 6.97 µM] | activity change, negative = cytotoxicity [3] 2.73% [at 8.39 µM] | activity, negative = inhibition [4] -6.75% [at 8.39 µM] | activation [5] 0.152% [at 8.36 µM] | viability change, negative = cytotoxic [6] 3.31% [at 8.39 µM] | activity change, negative = inhibition [7] -5.09% [at 10.5 µM] | viability change, negative = cytotoxic [8] 0.971% [at 8.39 µM] | activity change, negative = cytotoxicity [9] 8.33% [at 8.39 µM] | activity, negative = inhibition [10] -13.2% [at 8.39 µM] | activation [11] -1.38% [at 8.39 µM] | viability change, negative = cytotoxic [12] 10.3% [at 8.39 µM] | activity, negative = inhibition [13] -0.314% [at 8.39 µM] | activation [14] -0.0958% [at 8.39 µM]

CN(C)CCCSc1ccccc1NC(=O)/C=C/c1ccccc1
inactive: Potency [1] | Potency [2] | outcome [3] | Potency [4] | Potency [5] | Potency [6] | Potency [7] | Potency [8] | Potency [9] | Potency [10] | Potency [11] | Potency [12] | Potency [13] | outcome [14]

CCCN1CCCC[C@H]1C(=O)Nc1c(C)cccc1C
inactive: Potency [1] | Potency [2] | outcome [3] | Potency [4] | Potency [5] | Potency [6] | Potency [7] | Potency [8] | Potency [9] | Potency [10] | Potency [11] | Potency [12] | Potency [13] | outcome [14]

COc1cc(C(=O)N2CCCCCCC2)cc(OC)c1OC
inactive: Potency [1] | Potency [2] | outcome [3] | Potency [4] | Potency [5] | Potency [6] | Potency [7] | Potency [8] | Potency [9] | Potency [10] | Potency [11] | Potency [12] | Potency [13] | outcome [14]

CC1=CC(C)C(C=O)CC1 (stereo not drawn)
inactive: Potency [1] | Potency [2] | outcome [3] | Potency [4] | Potency [5] | Potency [6] | Potency [7] | Potency [8] | Potency [9] | Potency [10] | Potency [11] | Potency [12] | Potency [13] | outcome [14]

C=C(C)CS(=O)(=O)O
inactive: Potency [1] | Potency [2] | outcome [3] | Potency [4] | Potency [5] | Potency [6] | Potency [7] | Potency [8] | Potency [9] | Potency [10] | Potency [11] | Potency [12] | Potency [13] | outcome [14]

OC1CCCCC1c1ccccc1 (stereo not drawn)
inactive: Potency [1] | Potency [2] | outcome [3] | Potency [4] | Potency [5] | Potency [6] | Potency [7] | Potency [8] | Potency [9] | Potency [10] | Potency [11] | Potency [12] | Potency [13] | outcome [14]

CCC(C)S (stereo not drawn)
inactive: activation [1] 0.574% [at 2.71 µM] | activity change, negative = cytotoxicity [2] 0.658% [at 2.72 µM] | activity change, negative = cytotoxicity [3] 1.76% [at 3.27 µM] | activity, negative = inhibition [4] -4.13% [at 3.27 µM] | activation [5] 1.68% [at 3.75 µM] | viability change, negative = cytotoxic [6] 1.27% [at 3.27 µM] | activity change, negative = inhibition [7] 5.34% [at 4.07 µM] | viability change, negative = cytotoxic [8] 6.36% [at 3.27 µM] | activity change, negative = cytotoxicity [9] 4.49% [at 3.26 µM] | activity, negative = inhibition [10] -7.32% [at 3.26 µM] | activation [11] 0.262% [at 3.27 µM] | viability change, negative = cytotoxic [12] 2.53% [at 3.27 µM] | activity, negative = inhibition [13] 1.33% [at 3.27 µM] | activation [14] 0.822% [at 3.27 µM]

CN(C(=O)c1c(O)c2ccccc2n(C)c1=O)c1ccccc1
inactive: Potency [1] | Potency [2] | outcome [3] | Potency [4] | Potency [5] | Potency [6] | Potency [7] | Potency [8] | Potency [9] | Potency [10] | Potency [11] | Potency [12] | Potency [13] | outcome [14]

CC(=O)N(CC(O)CO)c1c(I)c(C(=O)NCCO)c(I)c(C(=O)NCC(O)CO)c1I (stereo not drawn)
inactive: Potency [1] | Potency [2] | outcome [3] | Potency [4] | Potency [5] | Potency [6] | Potency [7] | Potency [8] | Potency [9] | Potency [10] | Potency [11] | Potency [12] | Potency [13] | outcome [14]

C[C@@H]1CCN(C(=O)[C@H](CCCN=C(N)N)NS(=O)(=O)c2cccc3c2NC[C@H](C)C3)[C@@H](C(=O)O)C1
inactive: Potency [1] | Potency [2] | outcome [3] | Potency [4] | Potency [5] | Potency [6] | Potency [7] | Potency [8] | Potency [9] | Potency [10] | Potency [11] | Potency [12] | Potency [13] | outcome [14]

Cc1sccc1Br
inactive: Potency [1] | Potency [2] | outcome [3] | Potency [4] | Potency [5] | Potency [6] | Potency [7] | Potency [8] | Potency [9] | Potency [10] | Potency [11] | Potency [12] | Potency [13] | outcome [14]
